Measurements reported in PubChem BioAssay (NCI).
About 83,000 compounds went through this panel and 20% of them were active in at least one assay; those are over-represented in the sample as a whole.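 Cells were grown in 96-well plates and exposed to the test compound at a single concentration for 48 hours; results are reported as percent growth, with values below 10 considered active.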 Calls of active or inactive are those of the source.

Legend:
Test in all cases: NCI-60 one-dose screen, 48 h (100 = growth as untreated, 0 = no growth, -100 = all killed)
Conditions in all cases: 10 µM unless noted
HCT-15 colon = test system: HCT-15 colon
HT29 colon = test system: HT29 colon
SNB-75 CNS = test system: SNB-75 CNS
SNB-19 CNS = test system: SNB-19 CNS
U251 CNS = test system: U251 CNS
PC-3 prostate = test system: PC-3 prostate
SK-MEL-5 melanoma = test system: SK-MEL-5 melanoma
UACC-62 melanoma = test system: UACC-62 melanoma
LOX IMVI melanoma = test system: LOX IMVI melanoma
SK-MEL-28 melanoma = test system: SK-MEL-28 melanoma

Measured: growth

CNC(=O)c1ccccc1Sc1ccc2c(/C=C/c3ccccn3)n[nH]c2c1
inactive: HCT-15 colon 33.9% | HT29 colon 25.2% | SNB-75 CNS 26.3% | SNB-19 CNS 50.2% | U251 CNS 40.1% | PC-3 prostate 28.1% | SK-MEL-5 melanoma 11.2% | UACC-62 melanoma 13% | SK-MEL-28 melanoma 40.7%
active: LOX IMVI melanoma 8.31%

O=C1C=CC(=O)N1CO
inactive: HCT-15 colon 116% | HT29 colon 105% | SNB-75 CNS 100% | SNB-19 CNS 103% | U251 CNS 117% | PC-3 prostate 102% | SK-MEL-5 melanoma 114% | UACC-62 melanoma 106% | LOX IMVI melanoma 120% | SK-MEL-28 melanoma 117%

CN(C)c1ccc(Nc2c3ccccc3nc3ccccc23)cc1
active: HCT-15 colon 6.89% | HT29 colon 8.13% | SNB-75 CNS 9.38% | SK-MEL-5 melanoma 9.1% | LOX IMVI melanoma -7.85%
inactive: SNB-19 CNS 28.4% | U251 CNS 23% | PC-3 prostate 33% | UACC-62 melanoma 14.3% | SK-MEL-28 melanoma 26%

O=C1C(Cl)=C(N/N=c2/[nH][nH]/c(=N/NC3=C(Cl)C(=O)c4ccccc4C3=O)c3ccccc23)C(=O)c2ccccc21
active: U251 CNS 2.88%
inactive: HCT-15 colon 83.9% | HT29 colon 102% | SNB-75 CNS 63.6% | SNB-19 CNS 61.9% | PC-3 prostate 55.5% | SK-MEL-5 melanoma 62.6% | UACC-62 melanoma 25.7% | LOX IMVI melanoma 69.8% | SK-MEL-28 melanoma 104%

Cc1cc(NC(=O)c2ccc(N)cc2)ccc1N=Nc1ccc2cc(S(=O)(=O)O)cc(S(=O)(=O)O)c2c1
inactive: HCT-15 colon 104% | HT29 colon 99% | SNB-75 CNS 101% | SNB-19 CNS 129% | U251 CNS 92.9% | PC-3 prostate 85.6% | SK-MEL-5 melanoma 111% | UACC-62 melanoma 114% | LOX IMVI melanoma 99% | SK-MEL-28 melanoma 117%

O=c1cc(-c2ccc3c(c2)OCCO3)oc2cc(Cl)ccc12
active: HT29 colon -16.8% | SNB-75 CNS -38.5% | U251 CNS 4.26%
inactive: HCT-15 colon 74.5% | SNB-19 CNS 30.3% | PC-3 prostate 43.3% | SK-MEL-5 melanoma 76.3% | UACC-62 melanoma 65.1% | LOX IMVI melanoma 32.1% | SK-MEL-28 melanoma 21.4%

Cc1nc2ccc(Nc3nc(N4CCOCC4)nc(N4CCN(C)CC4)n3)cc2n1Cc1ccccc1
inactive: HCT-15 colon 87.4% | HT29 colon 53% | SNB-75 CNS 62.4% | SNB-19 CNS 112% | U251 CNS 73.5% | PC-3 prostate 90% | SK-MEL-5 melanoma 71.4% | UACC-62 melanoma 107% | LOX IMVI melanoma 74.7% | SK-MEL-28 melanoma 64.1%

COc1cc(/C=C/c2ccc3c(Br)cc(Br)c(O)c3n2)ccc1O
inactive: HCT-15 colon 27.6% | HT29 colon 36.7% | SNB-75 CNS 36.5% | SNB-19 CNS 23.4% | U251 CNS 16.4% | PC-3 prostate 12.9% | SK-MEL-5 melanoma 27.5% | UACC-62 melanoma 10% | LOX IMVI melanoma 29.5% | SK-MEL-28 melanoma 23.3%

Cc1cc(C)c2c(NC(=O)Nc3ccc(Cl)c(Cl)c3)n[nH]c2n1
inactive: HCT-15 colon 100% | HT29 colon 96.9% | SNB-75 CNS 88.7% | SNB-19 CNS 101% | U251 CNS 102% | PC-3 prostate 103% | SK-MEL-5 melanoma 103% | UACC-62 melanoma 103% | LOX IMVI melanoma 99.8% | SK-MEL-28 melanoma 104%

COc1cc(C(=O)/C=C/c2cn(-c3ccccc3)nc2-c2cccc(Nc3ccnc4cc(Cl)ccc34)c2)cc(OC)c1OC
inactive: HCT-15 colon 87.4% | HT29 colon 77.1% | SNB-75 CNS 107% | SNB-19 CNS 116% | U251 CNS 88.1% | PC-3 prostate 107% | SK-MEL-5 melanoma 71.4% | UACC-62 melanoma 104% | LOX IMVI melanoma 71.5% | SK-MEL-28 melanoma 93.9%

COc1ccc(C2CC(c3ccc(Nc4ccnc5cc(Cl)ccc45)cc3)=NN2c2ccccc2)cc1 (stereo not given)
inactive: HCT-15 colon 87.2% | HT29 colon 52% | SNB-75 CNS 104% | SNB-19 CNS 109% | U251 CNS 81.9% | PC-3 prostate 78% | SK-MEL-5 melanoma 79.9% | UACC-62 melanoma 95% | LOX IMVI melanoma 100% | SK-MEL-28 melanoma 97.3%

CC(=O)[C@@]1(O)[C@H](C)C[C@H]2[C@@H]3C=C(C)C4=Cc5c(cnn5-c5ccccc5)C[C@]4(C)[C@H]3[C@@H](O)C[C@@]21C
active: HCT-15 colon -27.9% | HT29 colon -76.9% | U251 CNS 6.52% | PC-3 prostate 1.78% | UACC-62 melanoma 1.84% | LOX IMVI melanoma 4.75%
inactive: SNB-75 CNS 40.4% | SNB-19 CNS 70.2% | SK-MEL-5 melanoma 38.1% | SK-MEL-28 melanoma 43.6%

CC1=NOCC(=O)N1
inactive: HCT-15 colon 102% | HT29 colon 101% | SNB-75 CNS 85.3% | SNB-19 CNS 95.6% | U251 CNS 94.7% | PC-3 prostate 95.2% | SK-MEL-5 melanoma 99.7% | UACC-62 melanoma 102% | LOX IMVI melanoma 89.1% | SK-MEL-28 melanoma 99.4%

Cc1cc(C)c([O-])c(CN(C)CCN(C)Cc2cc(C)cc(C)c2[O-])c1.O=C([O-])c1cccc(C(=O)[O-])n1.[Ti+4]
active: HT29 colon -32.8% | SNB-75 CNS -12.1% | U251 CNS 9.4% | PC-3 prostate -0.468% | SK-MEL-5 melanoma 9.84% | LOX IMVI melanoma -58.1% | SK-MEL-28 melanoma -27.2%
inactive: HCT-15 colon 36.4% | SNB-19 CNS 26.6% | UACC-62 melanoma 25.8%

Cc1ccc(CSCc2ccc(C(=O)NC3CC3)o2)cc1
inactive: HCT-15 colon 37.7% | HT29 colon 27.9% | SNB-75 CNS 86% | SNB-19 CNS 98.8% | U251 CNS 56.4% | PC-3 prostate 74.2% | SK-MEL-5 melanoma 57.3% | UACC-62 melanoma 50.5% | LOX IMVI melanoma 58.2% | SK-MEL-28 melanoma 100%

O=C(Cc1ccc(Nc2ccnc(C(F)(F)F)c2)cc1)N/N=C/c1ccccc1O
active: LOX IMVI melanoma 9.12%
inactive: HCT-15 colon 14.6% | HT29 colon 75.4% | SNB-75 CNS 30.8% | SNB-19 CNS 31.1% | U251 CNS 23.8% | PC-3 prostate 71.1% | SK-MEL-5 melanoma 10.8% | UACC-62 melanoma 10.8% | SK-MEL-28 melanoma 106%

O=C1C=CC(=O)N1c1cccc(N2C(=O)C=CC2=O)c1
inactive: HCT-15 colon 23.1% | HT29 colon 23.5% | SNB-75 CNS 96% | SNB-19 CNS 147% | U251 CNS 111% | PC-3 prostate 99.9% | SK-MEL-5 melanoma 116% | UACC-62 melanoma 109% | LOX IMVI melanoma 73.5% | SK-MEL-28 melanoma 108%

COCCCNCC(=O)Nc1c(C)cccc1C
inactive: HCT-15 colon 108% | HT29 colon 112% | SNB-75 CNS 115% | SNB-19 CNS 110% | U251 CNS 104% | PC-3 prostate 102% | SK-MEL-5 melanoma 106% | UACC-62 melanoma 110% | LOX IMVI melanoma 101% | SK-MEL-28 melanoma 122%

Cc1ccccc1N1C(c2ccccc2)=NNC12C=CC(=O)c1c(O)cccc12 (stereo not given)
active: SK-MEL-5 melanoma -26.3% | LOX IMVI melanoma 7.11%
inactive: HCT-15 colon 29.5% | HT29 colon 91.7% | SNB-75 CNS 81.7% | SNB-19 CNS 60.8% | U251 CNS 34.9% | PC-3 prostate 46.7% | UACC-62 melanoma 12% | SK-MEL-28 melanoma 102%

CCOC(=O)c1sc2nc(-c3cc4ccccc4o3)cc(-c3ccc(Cl)cc3)c2c1N
inactive: HCT-15 colon 101% | HT29 colon 105% | SNB-75 CNS 74.7% | SNB-19 CNS 101% | U251 CNS 95.8% | PC-3 prostate 77% | SK-MEL-5 melanoma 110% | UACC-62 melanoma 66.8% | LOX IMVI melanoma 91.6% | SK-MEL-28 melanoma 108%

CCCCn1c(C)nc2ccc(Nc3nc(Cl)nc4nc[nH]c34)cc21
inactive: HCT-15 colon 82.6% | HT29 colon 79.9% | SNB-75 CNS 62.8% | SNB-19 CNS 90.5% | U251 CNS 74.5% | PC-3 prostate 36.3% | SK-MEL-5 melanoma 63.6% | UACC-62 melanoma 69.8% | LOX IMVI melanoma 90.2% | SK-MEL-28 melanoma 94.3%

Clc1ccc(Nc2ncnc3c2sc2ncccc23)cc1
inactive: HCT-15 colon 47.3% | HT29 colon 38.1% | SNB-75 CNS 47.9% | SNB-19 CNS 26.3% | U251 CNS 28% | PC-3 prostate 54.5% | SK-MEL-5 melanoma 23.4% | UACC-62 melanoma 11.4% | LOX IMVI melanoma 12.2% | SK-MEL-28 melanoma 74.9%

Cc1cc(O)c(C2=NN(c3ccc(S(N)(=O)=O)cc3)C(c3ccc(Cl)cc3)C2)c(C)c1Cl (stereo not given)
inactive: HCT-15 colon 65.2% | HT29 colon 55.1% | SNB-75 CNS 67.4% | SNB-19 CNS 89.8% | U251 CNS 70% | PC-3 prostate 12.1% | SK-MEL-5 melanoma 81.7% | UACC-62 melanoma 53% | LOX IMVI melanoma 52.4% | SK-MEL-28 melanoma 76.3%

Cc1ccc(/C=C/C(=N/N=C(N)N)c2ccccc2)cc1
active: HT29 colon 4.56% | SNB-75 CNS -0.425%
inactive: HCT-15 colon 27.6% | SNB-19 CNS 38.9% | U251 CNS 13.4% | SK-MEL-5 melanoma 11.3% | UACC-62 melanoma 33.9% | LOX IMVI melanoma 30.8% | SK-MEL-28 melanoma 46.2%

COC(=O)C(CCC(=O)CCl)N1C(=O)c2ccccc2C1=O (stereo not given)
active: LOX IMVI melanoma -44.1%
inactive: HCT-15 colon 48.1% | HT29 colon 34.3% | SNB-75 CNS 91.5% | SNB-19 CNS 99.9% | U251 CNS 47.1% | SK-MEL-5 melanoma 71.3% | UACC-62 melanoma 64.8% | SK-MEL-28 melanoma 87%

Cc1ccc(-c2nc3ccccc3c(=O)n2/N=C/c2cccc3ccccc23)cc1
inactive: HCT-15 colon 74.3% | HT29 colon 102% | SNB-75 CNS 74.3% | SNB-19 CNS 94.4% | U251 CNS 77% | SK-MEL-5 melanoma 75.5% | UACC-62 melanoma 69.4% | LOX IMVI melanoma 63.4% | SK-MEL-28 melanoma 85.6%

COc1ccc(C(=O)/C=C/c2cn(-c3ccccc3)nc2-c2cccc(Nc3ccnc4cc(Cl)ccc34)c2)cc1
inactive: HCT-15 colon 101% | HT29 colon 104% | SNB-75 CNS 99.5% | SNB-19 CNS 93.2% | U251 CNS 94.9% | SK-MEL-5 melanoma 88.4% | UACC-62 melanoma 89.9% | LOX IMVI melanoma 104% | SK-MEL-28 melanoma 95.3%

CCCCCCCCCCCCCCC(C(=O)OCC)C(=O)OCC
inactive: HCT-15 colon 99.5% | HT29 colon 115% | SNB-75 CNS 94.7% | SNB-19 CNS 102% | U251 CNS 104% | SK-MEL-5 melanoma 99.3% | UACC-62 melanoma 101% | LOX IMVI melanoma 119% | SK-MEL-28 melanoma 102%
